# Measurements: PubChem BioAssay (EPA / NIEHS)
# Records with an inconclusive call do not appear. Active and inactive are the calls of the source. Rule for the calls: active = hit-call score of the fitted dose curve at least 0.9, where 1 is the maximum; inconclusive = response in the unintended direction; inactive = score below 0.9.
# Tests used:
# [1] = STM_H9_NormalizedViability: Cytotoxicity Assessment at 120 hours in the Stemina devTOX quickPredict H9 human embryonic stem cell (hESC)-based Assay (AID 2283784)
# Method in brief: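 Pluripotent H9 hESCs were exposed, with chemical and media replaced every 24 h. Viability was read by CellTiter-Fluor fluorescence, background-corrected and normalized to the 0.1% DMSO neutral control per plate. Loss of signal was fitted.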
# [2] = biological target: AR (gene 367) (UniProt P10275); assay: ACEA_AR_antagonist_80hr: ACEA Biosciences xCELLigence Real-Time Cell Analysis on Androgen Receptor Antagonism for Proliferation (AID 2283787);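 note: 22Rv1 human prostate cancer cells with growth followed by electrical impedance; hits lower the impedance growth signal relative to DMSO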
# Method in brief: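 Impedance readout (RT-CES), 80 h post-dose; loss-of-signal vs DMSO baseline. 22Rv1 cells in assay medium. Compounds: 8-pt 1:4 series, max 100 uM final, up to 0.5% DMSO; n = 2.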
# [3] = biological target: human Androgen Receptor (AR), AR (gene 367) (UniProt P10275); assay: ATG_hAR_XSP1: Attagene TRANS-FACTORIAL Multi-Species (XSP1) HepG2 Assay for human Androgen Receptor (AR) (AID 2283785)
# Method: ATG_XSP1_multi-species_TRANS is a cell-based, multiplexed assay created by modifying the existing Attagene TRANS-FACTORIAL system to include a panel of nuclear receptors from some or all the following species: human (Homo sapiens), mouse (Mus musculus), frog (Xenopus laevis), zebrafish (Danio rerio), chicken (Gallus gallus), and turtle (Chrysemys picta). The ECOTOX-FACTORIAL format uses HepG2, a human liver cell line, with measurements taken at 24 hours after chemical dosing in a 24-well plate. Xsp1 included 3 nM 6-alpha-fluorotestosterone to partially stimulate the androgen receptor.ATG_hAR_XSP1 is one of 29 assay components measured or calculated from the ATG_XSP1_multi-species_TRANS assay. It is designed to make measurements of mRNA induction, a form of inducible reporter, as detected with fluorescence intensity signals by Reverse transcription polymerase chain reaction (RT-PCR) and Capillary electrophoresis technology.The assay endpoint ATG_hAR_XSP1 was analyzed in the positive analysis fitting direction relative to DMSO as the negative control and baseline of activity. […] Furthermore, this assay endpoint can be referred to as a primary readout, because this assay has produced multiple assay endpoints where this one serves a reporter gene function. […]
# [4] = system: turtle Androgen Receptor (AR), gene 101947425; assay: ATG_trAR_XSP1: Attagene TRANS-FACTORIAL Multi-Species (XSP1) HepG2 Assay for turtle Androgen Receptor (AR) (AID 2283786)
# Method in brief: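 HepG2 cells transiently transfected with a turtle AR–GAL4 chimera and GAL4-UAS reporter, co-treated with 3 nM 6-alpha-fluorotestosterone for partial stimulation. Reporter mRNA is quantified at 24 h by RT-PCR and capillary electrophoresis, gain-of-signal versus DMSO.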
# [5] = biological target: Estrogen receptor beta (Homo sapiens) (UniProt Q92731); assay: ATG_hERb_XSP1: Attagene TRANS-FACTORIAL Multi-Species (XSP1) HepG2 Assay for human Estrogen Receptor (ESR2) (AID 2283788)
# Method in brief: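 Read-out: reporter mRNA induction by RT-PCR, HpaI digestion and capillary electrophoresis fluorescence, fitted in positive direction relative to DMSO baseline. Human liver HepG2 cells expressing ERβ-Gal4 fusion, dosed 24 h, medium containing 3 nM 6-alpha-fluorotestosterone.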
# [6] = ATG_M_19_XSP1: Attagene TRANS-FACTORIAL Multi-Species (XSP1) HepG2 Assay for M19 Transcription Factor (Internal Marker) (AID 2283798)
# Method in brief: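 HepG2 cells transiently transfected with multiplexed GAL4-UAS reporter units, dosed 24 h with 3 nM 6-alpha-fluorotestosterone present for partial AR stimulation. Reporter mRNA measured by RT-PCR with capillary electrophoresis; gain-of-signal fitted relative to DMSO.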
# [7] = ATG_M_32_XSP1: Attagene TRANS-FACTORIAL Multi-Species (XSP1) HepG2 Assay for M32 Transcription Factor (Internal Marker) (AID 2283799)
# Method in brief: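 HepG2 cells transiently transfected with multi-species TRANS reporter units, dosed 24 h with 3 nM 6-alpha-fluorotestosterone present. Internal-marker reporter mRNA quantified by RT-PCR and capillary electrophoresis; positive-direction fit versus DMSO.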
# [8] = biological target: frog Thyroid hormone Receptor alpha (TRa), thra-a (gene 397942) (UniProt P15204); assay: ATG_frTRa_XSP1: Attagene TRANS-FACTORIAL Multi-Species (XSP1) HepG2 Assay for frog Thyroid hormone Receptor alpha (TRa) (AID 2283804)
# Method in brief: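 HepG2 cells transiently transfected with frog TRa-GAL4 chimeric reporter units, dosed 24 hr with 3 nM 6-alpha-fluorotestosterone present; reporter mRNA quantified by RT-PCR, fluorescent labelling and capillary electrophoresis, gain of signal versus DMSO.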
# [9] = system: turtle Thyroid Hormone Receptor, alpha (TRa), gene 101949057; assay: ATG_trTRa_XSP1: Attagene TRANS-FACTORIAL Multi-Species (XSP1) HepG2 Assay for turtle Thyroid Hormone Receptor, alpha (TRa) (AID 2283806)
# Method in brief: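 HepG2 cells transiently transfected with GAL4-UAS reporter units and chimeric receptor-Gal4 constructs, with 3 nM 6-alpha-fluorotestosterone present. Reporter mRNA was quantified 24 h after dosing by RT-PCR, 6-FAM labelling and capillary electrophoresis; gain of signal versus DMSO.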
# [10] = biological target: zebrafish Thyroid Hormone Receptor beta (TRb), thrb (gene 30607) (UniProt Q9PVE4); assay: ATG_zfTRb_XSP1: Attagene TRANS-FACTORIAL Multi-Species (XSP1) HepG2 Assay for zebrafish Thyroid Hormone Receptor beta (TRb) (AID 2283809)
# Method in brief: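 HepG2 cells transiently transfected with multiplexed GAL4-UAS reporter units expressing chimeric zebrafish TRb–Gal4. Dosed 24 h with 3 nM 6-alpha-fluorotestosterone present; reporter mRNA measured by RT-PCR, HpaI digestion and capillary electrophoresis; gain of signal versus DMSO.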
# [11] = biological target: GAL4 Transcription Factor (Internal Marker), GAL4 (gene 855828) (UniProt P04386); assay: ATG_GAL4_XSP1: Attagene TRANS-FACTORIAL Multi-Species (XSP1) HepG2 Assay for GAL4 Transcription Factor (Internal Marker) (AID 2283789)
# Method in brief: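 HepG2 cells transiently transfected with multiplexed GAL4-UAS reporter units were exposed for 24 h with 3 nM 6-alpha-fluorotestosterone present. Reporter mRNA was quantified by RT-PCR, FAM labelling, HpaI digestion and capillary electrophoresis; background-control readout, gain-of-signal versus DMSO.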
# [12] = system: zebrafish Peroxisome Proliferator-activated Receptor gamma (PPARg), gene 557037; assay: ATG_zfPPARg_XSP1: Attagene TRANS-FACTORIAL Multi-Species (XSP1) HepG2 Assay for zebrafish Peroxisome Proliferator-activated Receptor gamma (PPARg) (AID 2283801)
# Method in brief: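 HepG2 cells transiently transfected with GAL4-UAS reporter units including a zebrafish PPARg–GAL4 chimera, dosed 24 h with 3 nM 6-alpha-fluorotestosterone present. Reporter mRNA quantified by RT-PCR, FAM labelling, HpaI digestion and capillary electrophoresis; induction versus DMSO.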
# [13] = biological target: mouse Peroxisome Proliferator-activated Receptor gamma (PPARg), Pparg (gene 19016) (UniProt P37238); assay: ATG_mPPARg_XSP1: Attagene TRANS-FACTORIAL Multi-Species (XSP1) HepG2 Assay for mouse Peroxisome Proliferator-activated Receptor gamma (PPARg) (AID 2283802)
# Method in brief: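 HepG2 cells transiently transfected with GAL4-UAS reporter units driven by mouse PPARg–GAL4 chimera; 3 nM 6-alpha-fluorotestosterone present. After 24 h dosing, reporter mRNA quantified by RT-PCR, fluorescent labelling and capillary electrophoresis; gain of signal versus DMSO.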
# [14] = biological target: Nuclear receptor subfamily 1 group I member 2 (Mus musculus) (UniProt O54915); assay: ATG_mPXR_XSP1: Attagene TRANS-FACTORIAL Multi-Species (XSP1) HepG2 Assay for mouse Pregnane X Receptor (PXR) (AID 2283803)
# Method in brief: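 Transiently transfected HepG2 cells expressing a receptor-Gal4 chimera drive a GAL4-UAS reporter; 3 nM 6-alpha-fluorotestosterone included. Reporter mRNA read 24 h post-dose by RT-PCR and capillary electrophoresis; gain of signal relative to DMSO.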
# [15] = biological target: zebrafish Thyroid Hormone Receptor alpha (TRa), thraa (gene 30670) (UniProt Q98867); assay: ATG_zfTRa_XSP1: Attagene TRANS-FACTORIAL Multi-Species (XSP1) HepG2 Assay for zebrafish Thyroid Hormone Receptor alpha (TRa) (AID 2283807)
# Method in brief: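 HepG2 cells transiently transfected with GAL4-UAS reporter units including a zebrafish TRa–Gal4 chimera, dosed 24 h with 3 nM 6-alpha-fluorotestosterone present. Reporter mRNA quantified by RT-PCR and capillary electrophoresis; gain versus DMSO.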
# [16] = biological target: human Thyroid hormone Receptor alpha (TRa), THRA (gene 7067) (UniProt P10827); assay: ATG_hTRa_XSP1: Attagene TRANS-FACTORIAL Multi-Species (XSP1) HepG2 Assay for human Thyroid hormone Receptor alpha (TRa) (AID 2283805)
# Method in brief: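 HepG2 cells transiently transfected with GAL4-UAS reporter units expressing chimeric NR-Gal4 proteins, dosed 24 hours with 3 nM 6-alpha-fluorotestosterone present. Reporter mRNA measured by RT-PCR and capillary electrophoresis; gain of signal fitted versus DMSO.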
# [17] = biological target: human Thyroid hormone Receptor beta (TRb), THRB (gene 7068) (UniProt P10828); assay: ATG_hTRb_XSP1: Attagene TRANS-FACTORIAL Multi-Species (XSP1) HepG2 Assay for human Thyroid hormone Receptor beta (TRb) (AID 2283808)
# Method in brief: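 HepG2 cells transiently transfected with reporter units driving GAL4-UAS reporters for chimeric NR-Gal4 proteins; 24 h chemical exposure with 3 nM 6-alpha-fluorotestosterone present. Reporter mRNA quantified by RT-PCR and capillary electrophoresis, gain of signal versus DMSO.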
# [18] = ATG_M_06_XSP1: Attagene TRANS-FACTORIAL Multi-Species (XSP1) HepG2 Assay for M06 Transcription Factor (Internal Marker) (AID 2283790)
# Method in brief: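 Transfected HepG2 multi-reporter system treated 24 h in the presence of 3 nM 6-alpha-fluorotestosterone. The M06 internal marker transcript was quantified by RT-PCR with capillary electrophoresis as a background control, and gain of signal was scored versus DMSO.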
# [19] = ATG_M_61_XSP1: Attagene TRANS-FACTORIAL Multi-Species (XSP1) HepG2 Assay for M61 Transcription Factor (Internal Marker) (AID 2283797)
# Method in brief: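 HepG2 cells transiently transfected with multiplexed GAL4-driven reporter units, dosed 24 h with 3 nM 6-alpha-fluorotestosterone present. Reporter mRNA quantified by RT-PCR, 6-FAM labelling, HpaI digestion and capillary electrophoresis; internal-marker background control, gain of signal versus DMSO.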
# [20] = biological target: Peroxisome proliferator-activated receptor gamma (Homo sapiens) (UniProt P37231); assay: ATG_hPPARg_XSP1: Attagene TRANS-FACTORIAL Multi-Species (XSP1) HepG2 Assay for human Peroxisome Proliferator-activated Receptor gamma (PPARg) (AID 2283800)
# Method in brief: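 HepG2 cells transiently transfected with GAL4-UAS reporter units carrying chimeric NR-Gal4 proteins; 3 nM 6-alpha-fluorotestosterone present. After 24 h dosing, reporter mRNA quantified by RT-PCR and capillary electrophoresis; gain of signal relative to DMSO.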
# Sequence of zebrafish Thyroid Hormone Receptor alpha (TRa), thraa (gene 30670) (Q98867 whole entry, looked up, the tested form may be a part): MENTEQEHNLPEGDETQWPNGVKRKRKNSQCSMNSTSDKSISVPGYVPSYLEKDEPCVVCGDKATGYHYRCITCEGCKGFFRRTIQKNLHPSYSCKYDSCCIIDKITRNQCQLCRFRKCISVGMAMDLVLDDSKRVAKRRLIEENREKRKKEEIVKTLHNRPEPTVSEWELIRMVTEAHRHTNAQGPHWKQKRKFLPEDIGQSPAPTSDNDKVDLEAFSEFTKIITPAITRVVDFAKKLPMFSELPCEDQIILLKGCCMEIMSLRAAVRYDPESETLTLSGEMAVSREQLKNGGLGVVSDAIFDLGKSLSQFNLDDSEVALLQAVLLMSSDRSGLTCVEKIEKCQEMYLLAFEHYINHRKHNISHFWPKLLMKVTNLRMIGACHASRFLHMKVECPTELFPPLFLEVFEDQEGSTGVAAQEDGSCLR
# Sequence of AR (gene 367) (P10275 whole entry, looked up): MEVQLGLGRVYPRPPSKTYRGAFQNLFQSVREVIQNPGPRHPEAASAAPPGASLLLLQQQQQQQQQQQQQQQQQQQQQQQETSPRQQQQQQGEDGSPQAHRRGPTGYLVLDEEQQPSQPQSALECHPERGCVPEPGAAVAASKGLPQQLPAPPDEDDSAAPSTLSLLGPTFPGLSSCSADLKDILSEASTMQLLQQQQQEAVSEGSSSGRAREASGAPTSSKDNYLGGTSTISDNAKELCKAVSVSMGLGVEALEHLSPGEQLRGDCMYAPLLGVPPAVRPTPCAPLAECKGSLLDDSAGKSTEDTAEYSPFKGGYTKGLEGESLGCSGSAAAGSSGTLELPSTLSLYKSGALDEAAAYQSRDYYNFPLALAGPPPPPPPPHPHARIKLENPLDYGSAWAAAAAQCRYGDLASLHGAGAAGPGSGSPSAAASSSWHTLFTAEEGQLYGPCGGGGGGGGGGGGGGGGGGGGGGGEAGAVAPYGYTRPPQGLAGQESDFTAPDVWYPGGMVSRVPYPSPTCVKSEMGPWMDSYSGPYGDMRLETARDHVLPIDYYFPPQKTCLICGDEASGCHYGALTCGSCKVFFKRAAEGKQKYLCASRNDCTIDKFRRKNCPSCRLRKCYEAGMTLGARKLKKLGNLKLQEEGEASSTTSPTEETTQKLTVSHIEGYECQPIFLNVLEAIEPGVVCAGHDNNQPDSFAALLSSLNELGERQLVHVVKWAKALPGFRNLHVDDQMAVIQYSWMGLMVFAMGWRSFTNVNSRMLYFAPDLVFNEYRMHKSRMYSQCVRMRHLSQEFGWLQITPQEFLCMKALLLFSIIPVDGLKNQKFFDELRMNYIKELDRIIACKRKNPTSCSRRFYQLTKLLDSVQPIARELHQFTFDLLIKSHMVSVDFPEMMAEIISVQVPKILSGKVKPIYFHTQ
# Sequence of zebrafish Thyroid Hormone Receptor beta (TRb), thrb (gene 30607) (Q9PVE4 whole entry, looked up, the tested form may be a part): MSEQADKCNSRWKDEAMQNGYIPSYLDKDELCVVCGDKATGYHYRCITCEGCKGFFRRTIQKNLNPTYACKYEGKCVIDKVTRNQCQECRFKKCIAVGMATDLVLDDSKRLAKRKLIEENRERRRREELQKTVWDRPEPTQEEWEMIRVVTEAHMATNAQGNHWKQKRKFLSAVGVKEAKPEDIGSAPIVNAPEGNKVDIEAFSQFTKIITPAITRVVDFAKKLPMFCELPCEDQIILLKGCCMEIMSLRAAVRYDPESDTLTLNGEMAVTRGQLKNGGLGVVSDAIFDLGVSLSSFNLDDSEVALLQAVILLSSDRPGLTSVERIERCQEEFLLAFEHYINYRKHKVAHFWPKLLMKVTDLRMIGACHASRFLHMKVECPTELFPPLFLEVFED
# Sequence of Estrogen receptor beta (Homo sapiens) (Q92731 whole entry, looked up, the tested form may be a part): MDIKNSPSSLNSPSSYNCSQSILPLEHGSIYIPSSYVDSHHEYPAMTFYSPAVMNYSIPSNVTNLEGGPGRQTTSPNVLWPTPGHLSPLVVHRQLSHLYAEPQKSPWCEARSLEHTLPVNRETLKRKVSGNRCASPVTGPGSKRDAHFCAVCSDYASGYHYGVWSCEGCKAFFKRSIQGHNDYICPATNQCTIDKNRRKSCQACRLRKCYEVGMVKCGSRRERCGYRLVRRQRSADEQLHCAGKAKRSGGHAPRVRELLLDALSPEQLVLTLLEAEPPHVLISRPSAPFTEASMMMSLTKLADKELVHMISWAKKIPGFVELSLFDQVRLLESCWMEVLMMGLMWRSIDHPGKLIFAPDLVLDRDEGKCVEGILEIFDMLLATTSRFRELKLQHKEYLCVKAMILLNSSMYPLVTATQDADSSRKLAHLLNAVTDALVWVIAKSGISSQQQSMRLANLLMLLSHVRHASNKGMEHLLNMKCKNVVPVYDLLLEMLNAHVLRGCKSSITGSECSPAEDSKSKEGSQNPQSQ
# Sequence of mouse Peroxisome Proliferator-activated Receptor gamma (PPARg), Pparg (gene 19016) (P37238 whole entry, looked up, the tested form may be a part): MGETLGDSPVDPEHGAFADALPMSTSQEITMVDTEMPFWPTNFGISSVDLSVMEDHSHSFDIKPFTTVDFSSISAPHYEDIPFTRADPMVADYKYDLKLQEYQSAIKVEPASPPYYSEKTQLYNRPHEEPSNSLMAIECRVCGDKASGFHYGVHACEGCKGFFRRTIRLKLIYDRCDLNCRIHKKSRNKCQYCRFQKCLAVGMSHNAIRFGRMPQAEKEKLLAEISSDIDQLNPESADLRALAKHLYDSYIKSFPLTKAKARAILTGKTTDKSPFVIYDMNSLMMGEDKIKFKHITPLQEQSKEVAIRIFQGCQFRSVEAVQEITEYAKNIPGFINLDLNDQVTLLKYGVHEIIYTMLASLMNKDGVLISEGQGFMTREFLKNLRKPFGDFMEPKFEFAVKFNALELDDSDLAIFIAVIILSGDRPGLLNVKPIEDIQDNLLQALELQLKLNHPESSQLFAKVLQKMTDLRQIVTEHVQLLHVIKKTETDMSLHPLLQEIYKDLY
# Sequence of human Thyroid hormone Receptor alpha (TRa), THRA (gene 7067) (P10827 whole entry, looked up, the tested form may be a part): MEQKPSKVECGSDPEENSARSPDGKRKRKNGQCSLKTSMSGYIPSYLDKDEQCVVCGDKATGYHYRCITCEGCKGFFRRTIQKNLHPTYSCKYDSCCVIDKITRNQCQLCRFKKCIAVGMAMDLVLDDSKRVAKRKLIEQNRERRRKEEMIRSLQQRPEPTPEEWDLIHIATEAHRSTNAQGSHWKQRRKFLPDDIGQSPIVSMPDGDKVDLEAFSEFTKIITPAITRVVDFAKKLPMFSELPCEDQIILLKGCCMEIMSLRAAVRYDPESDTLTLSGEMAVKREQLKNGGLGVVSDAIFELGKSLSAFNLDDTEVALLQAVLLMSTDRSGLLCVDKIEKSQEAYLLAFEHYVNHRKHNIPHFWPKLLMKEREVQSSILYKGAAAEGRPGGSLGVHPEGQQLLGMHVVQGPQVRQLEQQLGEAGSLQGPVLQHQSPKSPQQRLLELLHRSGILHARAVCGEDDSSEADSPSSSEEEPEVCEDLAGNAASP
# Sequence of human Thyroid hormone Receptor beta (TRb), THRB (gene 7068) (P10828 whole entry, looked up, the tested form may be a part): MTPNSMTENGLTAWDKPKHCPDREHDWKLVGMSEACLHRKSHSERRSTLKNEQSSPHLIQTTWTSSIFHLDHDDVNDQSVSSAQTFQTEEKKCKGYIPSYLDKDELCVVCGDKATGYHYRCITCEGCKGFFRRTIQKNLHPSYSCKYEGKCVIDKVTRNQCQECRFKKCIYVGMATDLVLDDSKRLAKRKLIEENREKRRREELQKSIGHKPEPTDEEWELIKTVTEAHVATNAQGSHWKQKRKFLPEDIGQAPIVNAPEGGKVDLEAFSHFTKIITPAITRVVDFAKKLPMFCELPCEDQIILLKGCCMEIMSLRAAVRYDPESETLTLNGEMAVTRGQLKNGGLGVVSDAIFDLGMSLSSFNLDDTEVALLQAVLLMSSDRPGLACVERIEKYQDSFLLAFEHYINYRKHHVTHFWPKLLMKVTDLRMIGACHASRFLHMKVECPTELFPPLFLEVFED
# Sequence of frog Thyroid hormone Receptor alpha (TRa), thra-a (gene 397942) (P15204 whole entry, looked up, the tested form may be a part): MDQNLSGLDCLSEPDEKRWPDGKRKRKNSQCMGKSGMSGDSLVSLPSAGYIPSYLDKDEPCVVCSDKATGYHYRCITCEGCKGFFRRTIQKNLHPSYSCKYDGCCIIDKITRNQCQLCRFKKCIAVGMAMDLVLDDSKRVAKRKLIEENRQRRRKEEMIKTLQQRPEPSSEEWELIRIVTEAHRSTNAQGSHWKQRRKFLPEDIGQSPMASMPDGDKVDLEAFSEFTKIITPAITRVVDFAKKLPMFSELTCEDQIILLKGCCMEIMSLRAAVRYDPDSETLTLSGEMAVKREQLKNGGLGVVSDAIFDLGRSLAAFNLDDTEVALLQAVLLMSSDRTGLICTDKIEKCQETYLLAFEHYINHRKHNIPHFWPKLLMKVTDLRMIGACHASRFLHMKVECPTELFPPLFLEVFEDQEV
# Sequence of Nuclear receptor subfamily 1 group I member 2 (Mus musculus) (O54915 whole entry, looked up, the tested form may be a part): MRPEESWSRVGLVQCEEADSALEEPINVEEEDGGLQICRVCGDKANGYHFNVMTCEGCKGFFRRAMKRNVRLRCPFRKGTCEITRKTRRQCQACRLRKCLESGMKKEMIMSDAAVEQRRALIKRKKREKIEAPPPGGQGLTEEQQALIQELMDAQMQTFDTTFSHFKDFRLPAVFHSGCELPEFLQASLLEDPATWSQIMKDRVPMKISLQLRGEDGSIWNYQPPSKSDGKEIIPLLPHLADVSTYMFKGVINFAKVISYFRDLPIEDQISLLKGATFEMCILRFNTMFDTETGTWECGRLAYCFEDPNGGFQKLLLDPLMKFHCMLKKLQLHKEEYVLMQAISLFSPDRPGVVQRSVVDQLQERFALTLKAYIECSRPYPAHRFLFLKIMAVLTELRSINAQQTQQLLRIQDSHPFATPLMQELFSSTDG
structure (smiles),measurement,setting,value
O=P(OCCCl)(OCCCl)OCCCl,outcome,[1],inactive
Cc1cc(N=Nc2ccccc2C)ccc1N,AC50,[2],52.6 µM (active)
Brc1ccc(Oc2ccccc2)cc1,outcome,[1],inactive
Cc1ccc(N)cc1,AC50,[1],40.9 µM (active)
COc1cc(C=O)cc2c1[C@H](COC(N)=O)[C@]1(OC(C)=O)ON2C[C@H]2[C@@H]1N2C(C)=O,AC50,[1],0.00149 µM (active)
Nc1ccc(Cl)cc1N,AC50,[2],50 µM (active)
O=[N+]([O-])c1ccc(Oc2ccc(Cl)cc2Cl)cc1,AC50,[1],77 µM (active)
C[C@]12C=CC3=C4CCC(=O)C=C4CC[C@H]3[C@@H]1CC[C@@H]2O,AC50,[3],0.00447 µM (active)
same,AC50,[4],0.00552 µM (active)
same,outcome,[2],inactive
same,outcome,[5],inactive
same,outcome,[6],inactive
same,outcome,[7],inactive
same,outcome,[8],inactive
same,outcome,[9],inactive
same,outcome,[10],inactive
CNC(=O)Oc1cccc2c1OC(C)(C)C2,AC50,[1],21.4 µM (active)
same,outcome,[2],inactive
Clc1ccc(C(c2ccc(Cl)cc2)C(Cl)Cl)cc1,outcome,[11],inactive
same,outcome,[6],inactive
same,outcome,[7],inactive
same,outcome,[12],inactive
same,AC50,[13],50.3 µM (active)
same,AC50,[14],24.6 µM (active)
same,outcome,[15],inactive
C[N+](C)(C)CC1CO1 (stereo unspecified),AC50,[1],24 µM (active)
same,outcome,[2],inactive
[Cl-].[Cl-].[Hg+2],AC50,[1],1.36 µM (active)
CCC[CH2][Sn]([Cl])([CH2]CCC)[CH2]CCC,AC50,[1],0.642 µM (active)
same,outcome,[6],inactive
same,outcome,[12],inactive
same,outcome,[8],inactive
same,AC50,[16],0.0865 µM (active)
same,outcome,[9],inactive
same,AC50,[15],0.228 µM (active)
same,AC50,[17],0.159 µM (active)
same,AC50,[10],0.084 µM (active)
CCCCCOC(=O)c1ccccc1C(=O)OCCCCC,outcome,[4],inactive
same,outcome,[5],inactive
same,outcome,[11],inactive
same,outcome,[18],inactive
same,outcome,[19],inactive
same,outcome,[7],inactive
same,AC50,[20],31.9 µM (active)
same,outcome,[12],inactive
same,AC50,[13],37.6 µM (active)
same,AC50,[14],5.96 µM (active)
same,outcome,[16],inactive
same,outcome,[15],inactive
same,outcome,[17],inactive
same,outcome,[10],inactive
